In PubChem BioAssay (Tox21):
“And” between values parts separate entries of the source, which are not always exact repeats. Equal values may be shown once. Records with an inconclusive call do not appear. A call without a number means that no potency is given here. Some compounds were tested as several samples or in several runs, with calls that do not always agree. The source made the active and inactive calls. Unless noted, the call rests on the fitted dose curve; in most records, active means well fitted curve in the direction sought with a large enough effect in the repeat runs; inconclusive means weak or mixed curves; inactive means no such curve, though single readings can be large; an effect the other way counts as inactive or inconclusive.

What was measured:
[1] = qHTS assay to identify small molecule agonists of the TGF-beta/Smad signaling pathway (AID 1346859; active means well fitted activation curve with a large enough effect in the signal ratio in the repeat runs, not every such curve was filed as active; the % refers to the signal ratio; further: series mostly up to about 77 µM)
Summary of the method: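 Beta-lactamase reporter activity downstream of Smad binding elements was measured in stably transfected HEK 293T cells; compounds were incubated for 5 hr, substrate for 2 hr at room temperature.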

[2] = biological target: Thyrotropin-releasing hormone receptor (Homo sapiens) (UniProt P34981); assay: qHTS assay to identify small molecule antagonists of the thyrotropin-releasing hormone receptor (TRHR) signaling pathway (AID 1346877; active means well fitted inhibition curve with a large enough effect in the repeat runs, not every such curve was filed as active; further: series mostly up to about 51 µM)
Summary of the method: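 TRHR-expressing HEK293 cells loaded with calcium dye for 2 h at 37 C; compounds pre-incubated 5 min at room temperature before TRH challenge at 1 nM final. Intracellular calcium fluorescence read kinetically for 3 min; 15 concentrations in triplicate.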

[3] = biological target: Thyrotropin-releasing hormone receptor (Homo sapiens) (UniProt P34981); assay: qHTS assay to identify small molecule agonists of the thyrotropin-releasing hormone receptor (TRHR) signaling pathway (AID 1346891; calls by dose curve; further: series mostly up to about 58 µM)
Summary of the method: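 Overnight-plated (18 h, 37 °C, 5% CO2) TRHR-Hek293 cells; 2 h calcium dye at 37 °C; compound in DMSO; 3-min kinetic fluorescence read.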

[4] = Human pregnane X receptor (PXR) small molecule agonists, qHTS cell viability counter screen (AID 1346977); further: nearly all actives have a fitted effect of over 50% in size
Summary of the method: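 After a 5hr pre-incubation, PXR-Luc HepG2 cells received compounds plus positive control in DMSO and were kept 24hr at 37C. Cell viability was quantified by fluorescence from CellTiter-Fluor added for the final hour.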

[5] = Caspase-3/7 induction in HepG2 cells by small molecules, qHTS assay (AID 1346978); further: nearly all actives have a fitted effect of over 15% in size
Summary of the method: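 Wild-type HepG2 cells, 2,000/well, settled 5 hr at 37 C and 5% CO2, then compound-treated for 17 hr; caspase-3/7 activity read by luminescent Caspase-Glo 3/7 after 30 min at room temperature.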

[6] = Caspase-3/7 induction in CHO-K1 cells by small molecules, qHTS cell viability counter screen (AID 1346979); further: nearly all actives have a fitted effect of over 35% in size; further: potency means the concentration at half of the fitted maximal effect
Summary of the method: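 Multiplexed with Caspase-Glo 3/7 in CHO-K1 cells, this counter screen added CellTiter-Fluor after 16hr of compound exposure and recorded fluorescence 1hr later.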

[7] = Caspase-3/7 induction in CHO-K1 cells by small molecules, qHTS assay (AID 1346980); further: nearly all actives have a fitted effect of over 15% in size
Summary of the method: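 Wild-type CHO-K1 cells exposed to compounds for 17hr at 37 C, 5% CO2. Caspase-3/7 activity then measured by Caspase-Glo 3/7 luminescence after 30min at room temperature.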

[8] = Caspase-3/7 induction in HepG2 cells by small molecules, qHTS cell viability counter screen (AID 1346981); further: series mostly up to about 92 µM; nearly all actives have a fitted effect of over 30% in size
Summary of the method: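 Wild-type HepG2 cells, 2,000/well, settled 5 hr at 37 C, 5% CO2 before compound addition. Viability read by CellTiter-Fluor fluorescence, reagent added after 16 hr compound exposure, then 1 hr at 37C, in the same wells as the caspase read.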

[9] = biological target: Nuclear receptor subfamily 1 group I member 2 (Homo sapiens) (UniProt O75469); assay: Human pregnane X receptor (PXR) small molecule agonists, qHTS assay (AID 1346982); further: nearly all actives have a fitted effect of over 35% in size; further: potency means the concentration at half of the fitted maximal effect
Summary of the method: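 PXR-Luc HepG2 reporter cells (CYP3A4-driven luciferase) in 5% charcoal-stripped FBS medium, plated 5 h before compound addition, then treated 24 h at 37C. Luciferase read by ONE-Glo luminescence after 30 min at room temperature.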

[10] = biological target: Acetylcholinesterase (Homo sapiens) (UniProt P22303); assay: Acetylcholinesterase (AChE) small molecule antagonists: colormetric cell-based qHTS assay (AID 1347395; calls by dose curve; further: nearly all actives have a fitted effect of over 30% in size; further: potency means the concentration at half of the fitted maximal effect)
Summary of the method: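 In this cell-based qHTS, attached SH-SY5Y cells were treated with test chemicals for 30 min, after which acetylthiocholine hydrolysis was followed by DTNB colour development over 90 min at 37 C.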

[11] = biological target: Acetylcholinesterase (Homo sapiens) (UniProt P22303); assay: Acetylcholinesterase (AChE) small molecule antagonists: fluorescence cell-based qHTS assay (AID 1347398; calls by dose curve; further: nearly all actives have a fitted effect of over 50% in size; further: potency means the concentration at half of the fitted maximal effect); details: Potency: AChE activity
Summary of the method: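 SH-SY5Y cells (2000/well), attached overnight, incubated with compound 30 min at 37 C. Acetylthiocholine plus Thiolite Green then added for 40 min at room temperature. Thiocholine fluorescence (Ex/Em 490/520 nm) reports cellular AChE activity.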

[12] = biological target: Acetylcholinesterase (Homo sapiens) (UniProt P22303); assay: Acetylcholinesterase (AChE) small molecule antagonists: enzyme-based qHTS assay with human liver microsomes (AID 1347399; calls by dose curve; further: nearly all actives have a fitted effect of over 60% in size; further: potency means the concentration at half of the fitted maximal effect); details: Potency: qHTS inhibition
Summary of the method: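 Recombinant human AChE (50 mU/mL in the enzyme mix) and human liver microsomes (0.25 mg/mL final) were preincubated with compound and NADPH (0.25 mg/mL final) for 30 min at 37 C. Acetylthiocholine/DTNB was then added; thiocholine was read colorimetrically after 10 min at room temperature.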

[13] = biological target: Cytochrome P450 2D6 (Homo sapiens) (UniProt P10635); assay: Cytochrome P450 Family 2 Subfamily D Member 6 (CYP2D6) small molecule antagonists: luciferase reporter qHTS assay (AID 1671196); further: nearly all actives have a fitted effect of over 50% in size; further: potency means the concentration at half of the fitted maximal effect
Summary of the method: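 Cell-free P450-Glo system: CYP2D6 with proluciferin substrate was pre-incubated with compound for 10 min, then reacted with NADPH regeneration for 1 h at room temperature. Luciferin product was detected after 20 min, and data were reported as relative luminescence units.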

[14] = biological target: Cytochrome P450 2C19 (Homo sapiens) (UniProt P33261); assay: Cytochrome P450 Family 2 Subfamily C Member 19 (CYP2C19) small molecule antagonists: luciferase reporter qHTS assay (AID 1671197); further: nearly all actives have a fitted effect of over 65% in size; further: potency means the concentration at half of the fitted maximal effect
Summary of the method: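 First, compounds are pinned into enzyme-substrate mix and held 10 min at room temperature. Second, NADPH regeneration solution is added and plates incubate 1 h at 37C. Third, detection reagent is added and luminescence read after 20 min.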

[15] = biological target: Acetylcholinesterase (Homo sapiens) (UniProt P22303); assay: Acetylcholinesterase (AChE) small molecule antagonists: enzyme-based qHTS assay (AID 1347397; calls by dose curve; further: nearly all actives have a fitted effect of over 55% in size); details: Potency: AChE enzyme activity inhibition
Summary of the method: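 Recombinant human AChE (50 mU/mL) preincubated with compound 30 min at room temperature; acetylthiocholine plus DTNB then added, and thiocholine formation read colorimetrically after 10 min at room temperature. DMSO served as vehicle control.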

[16] = biological target: Nuclear receptor subfamily 1 group I member 2 (Rattus norvegicus) (UniProt Q9R1A7); assay: Rat pregnane X receptor (rPXR) activation by small molecules, qHTS assay (AID 1346983); details: rPXR luciferase reporter cells, One-Glo luminescence, 24 h; stronger effect = higher value; further: nearly all actives have a fitted effect of over 20% in size
Summary of the method: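 Cell-based rPXR activation assay: rPXR cells, 2,000 per well, rested 5hr at 37 C, then exposed to compounds in DMSO for 24 hr at 37 C. Luciferase activity read by One-Glo luminescence after 30 min at room temperature.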

[17] = biological target: Cytochrome P450 2C9 (Homo sapiens) (UniProt P11712); assay: Cytochrome P450 Family 2 Subfamily C Member 9 (CYP2C9) small molecule antagonists: luciferase reporter qHTS assay (AID 1671198); further: nearly all actives have a fitted effect of over 50% in size; further: potency means the concentration at half of the fitted maximal effect
Summary of the method: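 P450-Glo proluciferin substrate with CYP2C9 enzyme; 10 min RT preincubation, then NADPH regeneration 1 h at 37C; luciferin detection reagent 20 min RT, luminescence in relative luminescence units.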

[18] = biological target: Nuclear receptor subfamily 1 group I member 2 (Homo sapiens) (UniProt O75469); assay: CYP3A4 induction through human pregnane X receptor (PXR) by small molecules, qHTS assay (AID 1346984); further: nearly all actives have a fitted effect of over 40% in size
Summary of the method: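 DPX-2 HepG2 cells carrying a PXR response element and CYP3A4-promoter luciferase construct, treated with compounds 24 hr at 37C. Then P450-Glo CYP3A4 Luciferin-IPA substrate (3uM final) for 3 hr at 37C, One-Glo added, luminescence read.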

[19] = biological target: Nuclear receptor subfamily 1 group I member 2 (Homo sapiens) (UniProt O75469); assay: Human pregnane X receptor (PXR) activation by small molecules, qHTS assay (AID 1346985); further: nearly all actives have a fitted effect of over 40% in size; further: potency means the concentration at half of the fitted maximal effect
Summary of the method: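 DPX-2 cells (HepG2 co-transfected with a PXR response element and a CYP3A4-promoter luciferase construct) were seeded at 2,000 per well, rested 5 hr at 37C, then exposed to DMSO-dissolved compounds for 24 hr. Activation was read as luciferase luminescence.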

Cytochrome P450 2D6 (Homo sapiens), sequence (P10635 whole entry, looked up): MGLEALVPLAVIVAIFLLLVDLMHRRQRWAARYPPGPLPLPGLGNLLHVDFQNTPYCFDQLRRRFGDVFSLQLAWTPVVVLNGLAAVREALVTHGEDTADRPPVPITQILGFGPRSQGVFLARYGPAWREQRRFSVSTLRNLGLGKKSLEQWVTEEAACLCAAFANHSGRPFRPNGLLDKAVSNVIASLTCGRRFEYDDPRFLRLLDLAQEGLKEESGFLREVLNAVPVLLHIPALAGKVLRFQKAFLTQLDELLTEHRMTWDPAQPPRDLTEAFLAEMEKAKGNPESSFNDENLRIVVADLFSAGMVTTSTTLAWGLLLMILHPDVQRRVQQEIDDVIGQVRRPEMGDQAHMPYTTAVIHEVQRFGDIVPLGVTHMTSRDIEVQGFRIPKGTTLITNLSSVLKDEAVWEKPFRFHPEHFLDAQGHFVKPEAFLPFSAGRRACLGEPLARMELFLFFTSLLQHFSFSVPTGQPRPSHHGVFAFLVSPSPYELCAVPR
Acetylcholinesterase (Homo sapiens), sequence (P22303 whole entry, looked up): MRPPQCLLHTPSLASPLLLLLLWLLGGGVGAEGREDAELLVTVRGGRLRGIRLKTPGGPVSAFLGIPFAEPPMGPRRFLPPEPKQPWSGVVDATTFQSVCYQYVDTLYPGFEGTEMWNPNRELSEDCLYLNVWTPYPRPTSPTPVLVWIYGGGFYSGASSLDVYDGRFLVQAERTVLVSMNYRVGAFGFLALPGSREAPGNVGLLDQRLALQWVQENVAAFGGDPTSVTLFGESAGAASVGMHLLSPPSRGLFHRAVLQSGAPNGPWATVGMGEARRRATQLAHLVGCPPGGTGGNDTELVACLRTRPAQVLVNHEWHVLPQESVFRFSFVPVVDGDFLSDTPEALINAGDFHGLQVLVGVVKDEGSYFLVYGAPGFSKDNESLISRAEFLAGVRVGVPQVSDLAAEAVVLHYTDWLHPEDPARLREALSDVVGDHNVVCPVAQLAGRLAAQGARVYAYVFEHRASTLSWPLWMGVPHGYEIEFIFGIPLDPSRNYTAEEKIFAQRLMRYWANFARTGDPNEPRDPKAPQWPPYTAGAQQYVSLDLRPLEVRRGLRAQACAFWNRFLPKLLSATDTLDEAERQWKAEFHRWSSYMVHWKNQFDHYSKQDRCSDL
Cytochrome P450 2C19 (Homo sapiens), sequence (P33261 whole entry, looked up): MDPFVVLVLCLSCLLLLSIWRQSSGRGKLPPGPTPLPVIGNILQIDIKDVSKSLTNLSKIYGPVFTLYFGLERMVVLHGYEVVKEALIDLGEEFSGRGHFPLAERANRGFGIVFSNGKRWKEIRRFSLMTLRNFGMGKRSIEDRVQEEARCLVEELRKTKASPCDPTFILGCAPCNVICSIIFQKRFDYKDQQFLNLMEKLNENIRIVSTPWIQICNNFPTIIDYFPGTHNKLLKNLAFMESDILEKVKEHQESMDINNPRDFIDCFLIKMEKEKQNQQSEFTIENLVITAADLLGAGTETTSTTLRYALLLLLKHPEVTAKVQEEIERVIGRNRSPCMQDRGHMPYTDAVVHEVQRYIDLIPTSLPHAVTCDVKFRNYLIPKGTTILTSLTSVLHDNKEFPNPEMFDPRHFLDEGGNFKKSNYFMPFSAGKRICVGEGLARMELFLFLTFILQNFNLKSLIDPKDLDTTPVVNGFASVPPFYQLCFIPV
Thyrotropin-releasing hormone receptor (Homo sapiens), sequence (P34981 whole entry, looked up): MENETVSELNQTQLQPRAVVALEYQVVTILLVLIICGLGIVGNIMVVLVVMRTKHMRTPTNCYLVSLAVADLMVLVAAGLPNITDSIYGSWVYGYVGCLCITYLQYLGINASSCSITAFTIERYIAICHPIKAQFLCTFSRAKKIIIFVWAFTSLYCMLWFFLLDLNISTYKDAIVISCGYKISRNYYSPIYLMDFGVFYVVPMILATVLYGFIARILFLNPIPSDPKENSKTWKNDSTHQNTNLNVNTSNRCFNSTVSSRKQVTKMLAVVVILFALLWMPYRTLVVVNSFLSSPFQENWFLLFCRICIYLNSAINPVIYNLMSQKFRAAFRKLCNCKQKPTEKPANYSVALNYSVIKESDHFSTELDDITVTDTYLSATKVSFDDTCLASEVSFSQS
Cytochrome P450 2C9 (Homo sapiens), sequence (P11712 whole entry, looked up): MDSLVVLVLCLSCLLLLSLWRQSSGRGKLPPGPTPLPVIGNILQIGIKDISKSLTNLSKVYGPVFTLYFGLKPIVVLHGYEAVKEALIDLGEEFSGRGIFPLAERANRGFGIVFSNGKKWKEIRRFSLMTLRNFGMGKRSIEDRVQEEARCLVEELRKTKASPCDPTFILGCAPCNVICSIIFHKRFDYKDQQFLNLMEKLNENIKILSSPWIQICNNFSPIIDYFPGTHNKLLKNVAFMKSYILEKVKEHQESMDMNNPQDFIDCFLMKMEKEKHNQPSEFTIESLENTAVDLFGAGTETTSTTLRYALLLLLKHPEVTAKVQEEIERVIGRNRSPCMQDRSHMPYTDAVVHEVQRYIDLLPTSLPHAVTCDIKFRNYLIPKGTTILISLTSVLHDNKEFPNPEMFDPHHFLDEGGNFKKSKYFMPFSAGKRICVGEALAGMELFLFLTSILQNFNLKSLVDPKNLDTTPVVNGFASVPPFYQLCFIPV
Nuclear receptor subfamily 1 group I member 2 (Homo sapiens), sequence (O75469 whole entry, looked up): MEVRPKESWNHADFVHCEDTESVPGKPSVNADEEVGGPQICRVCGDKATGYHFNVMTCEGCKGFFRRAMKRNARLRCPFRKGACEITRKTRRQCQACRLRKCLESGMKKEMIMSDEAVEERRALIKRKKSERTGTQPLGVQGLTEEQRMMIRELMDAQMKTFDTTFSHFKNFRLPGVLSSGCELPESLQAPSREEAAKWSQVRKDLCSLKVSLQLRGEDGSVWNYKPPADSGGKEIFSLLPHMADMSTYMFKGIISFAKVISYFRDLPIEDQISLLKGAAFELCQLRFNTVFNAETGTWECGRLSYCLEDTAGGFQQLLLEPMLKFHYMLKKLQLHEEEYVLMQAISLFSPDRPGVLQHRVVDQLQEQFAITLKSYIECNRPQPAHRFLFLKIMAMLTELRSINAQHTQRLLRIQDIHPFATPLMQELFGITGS
Nuclear receptor subfamily 1 group I member 2 (Rattus norvegicus), sequence (Q9R1A7 whole entry, looked up): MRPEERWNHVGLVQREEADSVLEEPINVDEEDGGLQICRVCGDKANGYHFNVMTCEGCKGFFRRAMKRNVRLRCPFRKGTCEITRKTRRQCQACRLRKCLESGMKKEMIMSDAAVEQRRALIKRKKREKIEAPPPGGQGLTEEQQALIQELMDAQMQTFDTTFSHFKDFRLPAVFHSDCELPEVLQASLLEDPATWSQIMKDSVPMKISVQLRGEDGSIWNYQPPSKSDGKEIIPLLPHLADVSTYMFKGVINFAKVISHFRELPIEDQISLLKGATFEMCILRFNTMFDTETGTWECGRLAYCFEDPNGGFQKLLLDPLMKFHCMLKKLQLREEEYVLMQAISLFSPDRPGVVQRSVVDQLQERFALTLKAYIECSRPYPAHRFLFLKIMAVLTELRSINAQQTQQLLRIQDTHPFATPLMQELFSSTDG

SMILES	Potency [1]	outcome [2]	Potency [3]	Potency [4]	outcome [5]	Potency [6]	outcome [7]	Potency [8]	Potency [9]	Potency [10]	Potency [11]	Potency [12]	Potency [13]	Potency [14]	Potency [15]	max activation [16]	Potency [17]	outcome [18]	Potency [19]
CCCCCOC(=O)c1ccccc1C(=O)OCCCCC	inactive	inactive	inactive	inactive	inactive	inactive	inactive	inactive	inactive	inactive	inactive	inactive	inactive	11.2 µM (active) and 7.96 µM (active)					
CCN(CC)c1ccccc1	inactive	inactive	inactive	inactive	inactive	inactive	inactive	inactive	inactive	inactive	inactive	inactive	inactive	inactive	inactive				
CC(NC(C)(C)C)C(=O)c1cccc(Cl)c1 (stereo not given)	inactive	inactive	inactive	inactive	inactive	inactive	inactive	inactive								-1.59% (inactive)	inactive		
CCCCCCCCCCCC#N	inactive			inactive	inactive	inactive	inactive	inactive	inactive	inactive	inactive	inactive		18 µM (active) and inactive			inactive		
CN(C)N=O	inactive	inactive	inactive	inactive	inactive	inactive	inactive	inactive	inactive	inactive	inactive	inactive		inactive	inactive		inactive		
CCCCN(CC)C(=O)SCCC	inactive	inactive	inactive	inactive	inactive	inactive	inactive	inactive	inactive	inactive	inactive	inactive	inactive	80.5 µM (active) and inactive	inactive		inactive		
NCC(O)c1ccc(O)cc1 (stereo not given)	inactive	inactive	inactive	inactive	inactive	inactive	inactive	inactive	inactive				inactive	inactive			inactive		
Cc1cccc([N+](=O)[O-])c1	inactive	inactive	inactive	inactive	inactive	inactive	inactive	inactive	inactive	inactive	inactive	inactive	inactive	inactive					
CCOP(OCC)OCC	inactive	inactive	inactive	inactive	inactive	inactive	inactive	inactive	inactive	inactive and 28.3 µM (active)	inactive	inactive	91 µM (active) and 35.6 µM (active)	inactive			inactive		
CCCCN(CCCC)SN(C)C(=O)Oc1cccc2c1OC(C)(C)C2	inactive			inactive	inactive	69.7 µM (active)	inactive	inactive	62.1 µM (active) and inactive	809 nM (active) and 159 nM (active)	36.2 nM (active) and 564 nM (active)	573 nM (active) and 3.56 µM (active)	28.7 µM (active) and 35.6 µM (active)	36.2 µM (active) and 71 µM (active)					
COC(=O)NS(=O)(=O)c1ccc(N)cc1	inactive			inactive	inactive	inactive	inactive	inactive	inactive	inactive	inactive	inactive		71.3 µM (active) and inactive	inactive				
ClCc1cccnc1	inactive	inactive	inactive	inactive	inactive	inactive	inactive	inactive	inactive	inactive	inactive	inactive		69.8 µM (active) and inactive	inactive		inactive		
CC(C)(C)C(O)(CCc1ccc(Cl)cc1)Cn1cncn1 (stereo not given)	inactive	inactive	inactive	inactive	inactive		inactive	inactive	27.6 µM (active) and 9.69 µM (active)	inactive	inactive	inactive		640 nM (active) and 448 nM (active)	inactive		3.21 µM (active) and 3.56 µM (active)		
Cn1cc(-c2ccccc2)c(=O)c(-c2cccc(C(F)(F)F)c2)c1	inactive	inactive	inactive	inactive	inactive		inactive		29.9 µM (active) and 17.2 µM (active)	inactive	inactive	inactive		1.95 µM (active) and 2.83 µM (active)	inactive		34.7 µM (active) and 31.7 µM (active)		
CCCC1COC(Cn2cncn2)(c2ccc(Cl)cc2Cl)O1 (stereo not given)	inactive	inactive	inactive		inactive	62.3 µM (active) and 68.6 µM (active)	inactive		31.2 µM (active) and 9.69 µM (active)	inactive	inactive	inactive		456 nM (active) and 356 nM (active)			2.04 µM (active) and 2.24 µM (active)		
CN(C)CCO	inactive	inactive	inactive	inactive	inactive	inactive	inactive	inactive	inactive	inactive	inactive	inactive		inactive	inactive		inactive		
CC(C)N1C(=O)c2ccccc2NS1(=O)=O	inactive			inactive	inactive	inactive	inactive	inactive	inactive	inactive	inactive	inactive			inactive		20 µM (active) and 17.8 µM (active)		
O=C(O)c1ccccn1	inactive			inactive	inactive	inactive	inactive	inactive	inactive	inactive	inactive	inactive		inactive	inactive			inactive	inactive
O=c1[nH]c2ccccc2c(=O)o1	inactive	inactive	inactive	inactive	inactive	inactive	inactive	inactive	inactive	inactive	inactive	inactive	inactive	inactive	inactive		inactive		
CCC[N+](=O)[O-]	inactive			inactive	inactive	inactive	inactive	inactive	inactive	inactive	inactive	inactive	inactive	27.8 µM (active)	inactive				
CC(C)=C[C@@H]1[C@@H](C(=O)OCc2coc(Cc3ccccc3)c2)C1(C)C	inactive			inactive	inactive	inactive	inactive	inactive	13.7 µM (active)	inactive	inactive	inactive	inactive	10 µM (active) and 4.36 µM (active)	inactive	12.4% (inactive)	1.42 µM (active) and 5.49 µM (active)	inactive	22.4 µM (active)
CC(C)C1(C)N=C(c2nc3ccccc3cc2C(=O)O)NC1=O (stereo not given)	inactive	inactive	inactive	inactive	inactive	inactive	inactive	inactive	inactive	inactive	inactive	inactive		inactive	inactive				
CN1C(=O)CN=C(c2ccccc2)c2cc(Cl)ccc21	inactive	inactive	inactive	inactive		inactive	inactive	inactive											
c1ccc2c(c1)oc1ccccc12	inactive	inactive	inactive	inactive	inactive	inactive	inactive	inactive	inactive	inactive	inactive	inactive		40.5 µM (active)			36.1 µM (active) and inactive		
COP(N)(=O)SC (stereo not given)	inactive	inactive	inactive	inactive	inactive	inactive	inactive	inactive	inactive			inactive		39.3 µM (active) and inactive					
[N-]=[N+]=[N-]	inactive	inactive	inactive	inactive	inactive	inactive	inactive	inactive	inactive	inactive	inactive	inactive	38.6 µM (active) and inactive	24.4 µM (active) and 50.2 µM (active)	inactive		38.6 µM (active) and 35.6 µM (active)		
